Several values for one entry are separate records, joined by “and”; a condition that tells them apart may be missing. Equal entries are not always repeated. Records with an inconclusive call do not appear. Activity calls are given as the source filed them. Calls come from the whole dose curve; as a rule, active = well fitted inhibition curve with a large enough effect; inconclusive = small, poorly fitted or top-dose-only effect; inactive = flat fitted curve, though single readings scatter.
What follows are compounds tested against Phospholipid hydroperoxide glutathione peroxidase GPX4 (Homo sapiens) (UniProt P36969) (assay: Primary qHTS Assay for Inhibitors of Recombinant Selenoprotein Glutathione Peroxidase 4 (GPX4) (AID 1845192; note: nearly all actives have a fitted effect of over 65% in size)). Details: recombinant GPX4, GR-coupled NADPH fluorescence, 15 min; series mostly up to 50 µM; activity change, negative = inhibition: at the top concentration.
Chain of Phospholipid hydroperoxide glutathione peroxidase GPX4 (Homo sapiens) (P36969 whole entry, looked up): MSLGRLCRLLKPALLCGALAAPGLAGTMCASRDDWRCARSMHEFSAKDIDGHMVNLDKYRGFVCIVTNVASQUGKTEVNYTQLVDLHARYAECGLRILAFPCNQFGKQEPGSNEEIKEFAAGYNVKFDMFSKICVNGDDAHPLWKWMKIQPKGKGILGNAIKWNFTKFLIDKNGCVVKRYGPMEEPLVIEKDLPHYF
Source text: Assay Provider: Elias S.J. Arner MD PhD.
Department of Medical Biochemistry and Biophysics
Karolinska Institutet, Solna, Stockholm, Sweden
Selenoprotein glutathione peroxidases (GPX), like the ubiquitously expressed GPX1 and the ferroptosis modulator GPX4, enact their antioxidant activities by reducing hydroperoxides using glutathione. […] GPX1 and GPX4 inhibitors have thus shown promise as anti-cancer agents. Existing inhibitors are often promiscuous, or modulate GPX activity only indirectly, so novel direct inhibitors identified through screening against GPX1 and GPX4 could be valuable. Here, we developed optimized glutathione reductase (GR)-coupled GPX assays for the biochemical high-throughput screen (HTS) of almost 12,000 compounds with known mechanisms of action. Initial hits were triaged using a GR counter-screen, assessed for isoform specificity using a separate GPX2 assay, and were assessed for general selenocysteine-targeting activity using a thioredoxin reductase (TXNRD1) assay. With this suite of assays, we identified novel GPX1/GPX2- and GPX4-specific inhibitors and can here present a validated pipeline for future discovery research for selenoprotein-targeting agents.
SEQUENCE No. (e.g., 1, 2, 3, etc.); […] (e.g., Cells, Incubation, Reagent, etc.); VALUE; DESCRIPTION.
1; Reagent 1; 3 uL; 333.33 nM GPx4 enzyme or no enzyme control in 1536-well, black, solid Greiner assay plate.
2; Compound; 25 nL; Kalypsis pin tool (Wako USA) equipped with a 1536-well pin head.
3; Incubation; 30 min; room temperature.
4; Reagent 2; 1 uL; 500 nM GR, 5 mM GSH, 2.5 mM NADPH solution
5; Reagent 3; 1 uL; 2.5 mM CHP in 50% EtOH.
6; Detection; Fluorescence; ViewLux microplate reader, excitation 340 nm and emission 450 nm.
7; Incubation; 15 min; room temperature.
8; Detection; Fluorescence; ViewLux microplate reader, excitation 340 nm and emission 450 nm.
NOTES (numbers refer to Sequence numbers above)
1. 3 µL of 333.33 nM GPX4 and 0.016% BSA in assay buffer (50 mM Tris-HCl, 2 mM EDTA (pH 7.5), 150 mM NaCl) was added to columns 3-48 of 1536-well plates using a BioRAPTR Flying Reagent Dispenser (Let's Go Robotics (LGR), Carlsbad, CA). A no-enzyme control (0.01% BSA in TES assay buffer) was added to columns 1-2.
2. 25 nL, library and DMSO controls were added to each well with a pin tool (Kalypsys).
3. The assay plates were incubated for 30 minutes at room temperature.
4. 1 µL of master mix (500 nM glutathione reductase (GR), 5 mM reduced glutathione (GSH), 2.5 mM NADPH in assay buffer) was added.
5. 1 µL of cumene hydroperoxide (CHP) ([2.5 mM] in 50% EtOH) was then added within 5 minutes to initiate the reaction. Final concentrations were: 200 nM GPX4, 1 mM GSH, 0.5 mM CHP, 0.5 mM NADPH, 100 nM GR, 0.01% BSA.
6. Initial fluorescence readout (t=0) at 340/450 nm was measured using a ViewLux multimodal detector (PerkinElmer, Waltham, MA).
8. Endpoint fluorescence readout (t=15) at 340/450 nm was measured 15 min after room temperature incubation.
With `N#CCC1(n2cc(-c3ncnc4[nH]ccc34)cn2)CN(C2CCN(C(=O)c3ccnc(C(F)(F)F)c3F)CC2)C1` the Potency was 20.2 µM (active). In the case of `OC1CCC([C@H](O)C[C@H]2c3c(F)cccc3-c3cncn32)CC1` (stereo not given in full), the “outcome” value is reported as “inactive”. In the case of `C[C@H]1O[C@H](O[C@H]2[C@H](O)[C@@H](O)[C@@H](O[C@H]3[C@H](O)[C@@H](O)C(O)O[C@@H]3CO)O[C@@H]2CO)[C@H](O)[C@@H](O)[C@@H]1N[C@H]1C=C(CO)[C@@H](O)[C@H](O)[C@H]1O` (stereo not given in full), the “outcome” value is reported as “inactive”. `Nc1nccc(-c2c(-c3ccc(F)cc3)ncn2C2CCN(Cc3ccon3)CC2)n1` was tested, and the “outcome” value was “inactive”. With `O=c1ncccn1[C@@H]1O[C@H](CO)[C@@H](O)[C@H]1O` the “outcome” value was “inactive”. `NC1=N[C@@]2(c3cc(NC(=O)c4ccc(F)cn4)ccc3F)COC[C@H]2CS1` was tested, and the “outcome” value was “inactive”. For `O=C(/C=C/N1C[C@H]2C[C@@H]1CN2c1ccccn1)c1ccccc1O`, the “activity change, negative = inhibition” value was 2.42% (inactive). In the case of `COc1cc2c3c(n(CCCn4ccnc4)c(=O)c2cc1OC)-c1cc2c(cc1C3=O)OCO2`, the “activity change, negative = inhibition” value is reported as 4.54% (inactive). `Cc1cc(-c2cnn3c(NCC4CC(C)(O)C4)cc(Oc4cccnc4)nc23)ccc1C(=O)NC1CC1` (stereo not given) was tested, and the activity change, negative = inhibition was -10.8% [at 4.52 µM] (inactive). In the case of `COc1cc2nccc(Oc3ccc(NC(=O)c4cn(C(C)C)c(=O)n(-c5ccc(F)cc5)c4=O)cc3F)c2cc1OC`, the “activity change, negative = inhibition” value is reported as -4.31% (inactive). With `CC(=O)N[C@H]1[C@H](O[C@@H]2c3ccc(c(Cl)c3)Oc3cc4cc(c3O[C@@H]3O[C@H](CO)[C@@H](O)[C@H](O)[C@H]3NC(=O)CCCCCCCC(C)C)Oc3ccc(cc3Cl)C[C@H]3NC(=O)[C@H](N)c5ccc(O)c(c5)Oc5cc(O)cc(c5)[C@H](NC3=O)C(=O)N[C@H]4C(=O)N[C@H]3C(=O)N[C@@H]2C(=O)N[C@@H](C(=O)O)c2cc(O)cc(O[C@H]4O[C@H](CO)[C@@H](O)[C@H](O)[C@@H]4O)c2-c2cc3ccc2O)O[C@H](CO)[C@@H](O)[C@@H]1O` the “outcome” value was “inactive”. With `O=C1OC(COc2ccccc2[N+](=O)[O-])CC1Cc1ccccc1` (stereo not given) the “activity change, negative = inhibition” value was -0.944% (inactive). In the case of `CN(C)C(N)=NC(=N)N`, the outcome is reported as “inactive [setting not given]”. In the case of `CCC(=O)N1CCOc2c(cc(-c3cc(OC)cc(OC)c3)cc2C(=O)N[C@H]2CCCN(C)C2)C1`, the “outcome” value is reported as “inactive”. `C[C@H]1CNCCCN1S(=O)(=O)c1cccc2cncc(F)c12` was tested, and the Potency was “inactive”. In the case of `CONC(=O)Nc1ccc(-c2sc3c(c2CN(C)C)c(=O)n(-c2ccc(OC)nn2)c(=O)n3Cc2c(F)cccc2F)cc1`, the “activity change, negative = inhibition” value is reported as -18.9% (inactive). In the case of `NS(=O)(=O)c1ccc(Cc2c(-c3cccc(-c4ccccc4)c3)nn(-c3nc(C(=O)O)cs3)c2CC2CC2)cc1`, the Potency is reported as 6.4 µM (active). In the case of `CC(C)(CO)n1cc(C(=O)c2cncc(NC(=O)Cc3ccc(Cl)cn3)c2)c2cnc(N)nc21`, the “activity change, negative = inhibition” value is reported as -26.2% (inactive). In the case of `Nc1n[n+]([O-])c2ccccc2[n+]1[O-]`, the “outcome” value is reported as “inactive”. With `NC(CC1c2ccccc2Oc2ccccc21)(C(=O)O)C1CC1C(=O)O` (stereo not given) the “outcome” value was “inactive”. In the case of `CC(C)n1c(/C=C/[C@H](O)C[C@H](O)CC(=O)O)c(-c2ccc(F)cc2)c2ccccc21`, the “outcome” value is reported as “inactive”. In the case of `NCC(=O)Nc1cncc(-c2nn3c(=O)cc(N4CCNCC4)nc3s2)c1`, the “activity change, negative = inhibition” value is reported as 3.53% (inactive). In the case of `CN(C)CCNC(=O)COc1c2cccc1Cc1cccc(c1OCC(=O)NCCN(C)C)Cc1cccc(c1OCC(=O)NCCN(C)C)Cc1cccc(c1OCC(=O)NCCN(C)C)C2`, the outcome is reported as “inactive [at 9.73 µM]”. `O=C1S/C(=C\c2ccc(OCc3cccc(B(O)O)c3)cc2)C(=O)N1Cc1ccc(F)cc1` was tested, and the “activity change, negative = inhibition” value was -22.9% (inactive). In the case of `CN1C(=O)[C@@H](NC(=O)c2n[nH]c(Cc3ccccc3)n2)COc2ccccc21`, the “activity change, negative = inhibition” value is reported as 4.13% (inactive). With `C=CCN(/C=C1\C(=O)O[C@@H](COC)[C@]2(C)C1=C(O)C(=O)C1=C2[C@@H](OC(C)=O)C[C@]2(C)C(=O)CC[C@H]12)CC=C` the “activity change, negative = inhibition” value was -15.5% (inactive). In the case of `CN(C)CCOc1ccc(-c2nc(-c3ccc4c(c3)CC/C4=N\O)c(-c3ccncc3)[nH]2)cc1`, the “activity change, negative = inhibition” value is reported as -18.3% (inactive). In the case of `CCn1c(=O)c2c(nc(/C=C/c3ccc(OC)c(OC)c3)n2C)n(CC)c1=O`, the “activity change, negative = inhibition” value is reported as -0.651% (inactive). With `C=CC(=O)N1CCC[C@H](n2c(=O)n(-c3ccc(Oc4ccccc4)cc3)c3c(N)ncnc32)C1` the “activity change, negative = inhibition” value was -23.1% (inactive). For `Cc1ccc(NS(=O)(=O)c2ccc3c(c2)C2C=CCC2C(c2ccc(C(=O)O)cc2)N3)cc1C` (stereo not given), the Potency was 22.7 µM (active). In the case of `COC(=O)C1=C(C)NC(c2ncc(F)cc2F)=N[C@@H]1c1ccc(F)cc1Cl`, the “activity change, negative = inhibition” value is reported as -18.1% (inactive). With `O=C(NCc1ccc(S(=O)(=O)c2cccc(C(F)(F)F)c2)cc1)c1cnc2[nH]ncc2c1` the “activity change, negative = inhibition” value was 4.61% (inactive). `C=C1CCC2[C@](C)(CO)C(O)CC[C@]2(C)C1C/C=C1/C(=O)OCC1O` (stereo not given in full) was tested, and the “activity change, negative = inhibition” value was 2.57% (inactive). `CNC(=O)[C@@H](NC(=O)[C@H](CC(C)C)[C@H](O)C(=O)NO)C(C)(C)C` was tested, and the “outcome” value was “inactive”. `CCCNC(=O)[C@H]1O[C@@H]1C(=O)N[C@H](C(=O)N1CCC[C@H]1C(=O)OC)C(C)CC` (stereo not given in full) was tested, and the “outcome” value was “inactive”. For `COc1ccc(-n2cnc3cc(C(=O)N4CCCCC4)ccc32)cc1`, the “activity change, negative = inhibition” value was 4.88% (inactive). In the case of `CC(/C=C1\SC(=S)N(CC(=O)O)C1=O)=C\c1ccccc1`, the Potency is reported as 12.8 µM (active) and 12.6 µM (active). For `Cc1ccc(-c2ccc(C)cn2)nc1`, the “activity change, negative = inhibition” value was -27.4% (inactive). With `CN1CCN(C(=O)[C@H]2[C@@H](C(=O)O)[C@H]3CC[C@@H]2O3)CC1` the activity change, negative = inhibition was 3.36% [at 9.73 µM] (inactive). With `CCNCCS(=O)(=O)NC[C@@]1(c2ccccc2)SC(NC(=O)C(C)(C)C)=NN1C(=O)C(C)(C)C` the “outcome” value was “inactive”.

— PubChem BioAssay (NCATS)
Potency is the fitted concentration of half-maximal effect.
